# Source: PubChem BioAssay AID977606 (Broad Institute, 2014)
# Screen size: about 1,500 compounds; about 430 (29%) were called active. How the calls were made is not given here. Not all results are given here. Entries that show only a call come without a potency. Potency and affinity values are given separately.
# Assay: insulin secretion activators without glucose, dose response, counter-screen for glucose-dependent insulin secretion activators, cell-based, INS-1E, Gaussia luciferase, luminescence, cherry-pick (AID 977606)
# Conditions: INS-1E Gaussia luciferase insulin secretion, no glucose, 100% = twice neutral-control luminescence; series mostly up to 35 µM
row,Compound,outcome
1,CC(C)COC(=O)N1C[C@H](O)C[C@H]1C(=O)Nc1ccc(Cl)cc1,inactive
2,Cn1cc(C(=O)NCC(=O)Nc2ccccc2Br)cn1,inactive
3,COc1ccc(CNC(=O)c2cnn3c(C(F)F)cc(C)nc23)cc1,inactive
4,COc1ccccc1-c1cnc2c(Nc3cccc(OC(F)(F)C(F)F)c3)nccn12,inactive
5,O=C1CC(NS(=O)(=O)c2cccs2)CN1c1cccc(F)c1 (stereo unspecified),inactive
6,CC1(C)Cc2c(cnn2-c2ccccc2)C(NC(=O)CCN2CCCC2=O)C1 (stereo unspecified),inactive
7,COc1ccc(C2CC(c3ccc(OC)c(OC)c3)=NN2C(=O)c2ccccc2)cc1 (stereo unspecified),inactive
8,Cc1ccccc1Cc1c(C)nc2c(C(=O)NCc3ccco3)cnn2c1C,inactive
9,COc1ccc(-c2cc(C(F)(F)F)n3nc(C(=O)O)cc3n2)cc1OC,inactive
10,Cn1nnnc1Sc1ncnc2scc(-c3ccc(F)cc3)c12,inactive
11,CCOc1nc(CC(C)C)c2c(c1C#N)CC(C)(C)OC2,inactive
12,CCOc1nc(Nc2ccccc2F)nc(OCC)n1,inactive
13,CCOc1ncccc1C(=O)Nc1ccccc1F,inactive
14,COc1ccc(C(=O)Nc2ccccc2C(=O)Nc2ccncc2)cc1,inactive
15,Cc1cccc(C(=O)NC(=S)NNC(=O)COc2c(C)cccc2C)c1,inactive
16,COc1ccc(NC(=O)C2(c3ccc(NC(=O)c4ccc(OC)cc4)cc3)CCCC2)cc1,inactive
17,CC(=O)c1cccc(NC(=O)CCC(=O)Oc2ccc(C)cc2)c1,inactive
18,CCOc1ncccc1C(=O)Nc1cccc(S(=O)(=O)NC2=NCCC2)c1,inactive
19,C/C(Cl)=C\Cn1c(N2CCCC2)nc2c1c(=O)[nH]c(=O)n2C,inactive
20,CCCCn1c(N2CCCC2)nc2c1c(=O)[nH]c(=O)n2C,inactive
21,COc1cc2c(cc1OC)-c1cc(N3CCc4ccccc43)nc(=O)n1CC2,inactive
22,Cc1nc2c(c(N3CCOCC3)n1)OCC(=O)N2,inactive

row,Compound,outcome
1,CCC(C)c1ccccc1OCCn1ccnc1 (stereo unspecified),inactive
2,COc1ccc(OCCCCN(C)Cc2ccccc2)cc1,inactive
3,Cc1noc(C)c1S(=O)(=O)NC(=O)C1(C)CCN1C(=O)C1(c2ccc(Cl)cc2)CCC1 (stereo unspecified),inactive
4,CC1(C(=O)N2CCCCC2)CCN1C(=O)C1(c2ccccc2)CC1 (stereo unspecified),inactive
5,CC1(C(=O)NS(=O)(=O)c2ccc(Cl)s2)CCN1C(=O)C1(c2ccc(Cl)cc2)CCC1 (stereo unspecified),inactive
6,CC1(C(=O)NS(=O)(=O)c2ccc(C#N)cc2)CCN1C(=O)C1(c2ccccc2)CCCC1 (stereo unspecified),inactive
7,COC(=O)COc1ccc(C)cc1-n1nc2ccccc2n1,inactive
8,O=c1[nH]c(CN2CCN(c3ccc(O)cc3)CC2)nc2scc(-c3ccc(Cl)cc3)c12,inactive
9,O=C(NCc1ccccc1)c1cccnc1Sc1ccccc1,inactive
10,CCC(O)c1nc2ccccc2n1CCc1ccccc1 (stereo unspecified),inactive
11,CC1(C)Cc2c(c(-c3ccco3)nc3n[nH]c(N)c23)CO1,inactive
12,COc1ccc(CCNC(=O)CN2c3cccc4cccc(c34)S2(=O)=O)cc1OC,inactive
13,Fc1cccc(-c2nnn3c2nc(Cl)c2ccccc23)c1,inactive
14,CC(=O)c1c(C)oc2ccc(NS(=O)(=O)c3ccc(F)cc3C)cc12,inactive
15,CCOC(=O)Cc1nn(Cc2ccccc2)c(=O)c2ccccc12,inactive
16,O=S(=O)(Nc1ccc(-c2ccc3nncn3n2)cc1)c1ccccc1Cl,inactive
17,N#Cc1c(-c2ccncc2)cc(-c2ccc(F)cc2)nc1N,inactive
18,Cc1nc(N)c(C#N)c(-c2cccnc2)c1C,inactive
19,COc1ccc(Cn2c(=O)c3[nH]cnc3n(-c3ccccc3C)c2=O)cc1,inactive
20,CC(=O)c1ccc2c(c1)N(Cc1ccccc1)C(=O)C(C)S2 (stereo unspecified),inactive
21,Cc1ccccc1NC(=O)c1ccc(OCc2c(C)noc2C)cc1,inactive
22,Cc1ccc(OCC(=O)NNC(=O)CCC(=O)Nc2ccc(C)cc2C)cc1,inactive

row,Compound,outcome
1,COc1ccc(CO/N=C/c2c(C)[nH]c(=O)[nH]c2=O)cc1,inactive
2,CCc1nc2c(nnn2Cc2ccc(F)cc2)c(=O)[nH]1,inactive
3,Cc1ccccc1-c1n[nH]c(=S)n1/N=C/c1c(C)nn(-c2ccccc2)c1C,inactive
4,S=c1[nH]nc(-c2ccccc2)n1/N=C/c1c[nH]c2ccccc12,inactive
5,CCOC(=O)c1oc2cc(O)cc(C)c2c1C,inactive
6,C=CCNc1sc(C(=O)C2CC2)c(N)c1C#N,inactive
7,Cc1cccc(N2CCN(C(=O)c3cccn4c(=O)c5c(C)c(C)sc5nc34)CC2)c1C,inactive
8,Cc1ccc(F)cc1NC(=O)c1sc2ncn(CC(=O)N3CCN(c4ccccn4)CC3)c(=O)c2c1C,inactive
9,COc1ccc(/C=N/Nc2ncnc3c2[nH]c2ccccc23)c(OC)c1OC,inactive
10,O=C(CCc1ccccc1)NNC(=O)COc1ccccc1Cl,inactive
11,Cn1c(N)c(C(c2ccccc2)c2c(N)n(C)c(=O)n(C)c2=O)c(=O)n(C)c1=O,inactive
12,O=c1cc(Cl)[nH]c(=O)n1Cc1ccccc1,inactive
13,O=c1cc(-c2ccncc2)oc2c1ccc1ccccc12,inactive
14,CC(C)Cn1c(Cc2ccccc2)n[nH]c1=S,inactive
15,COc1ccc(S(=O)(=O)N(C)CC(=O)Nc2ccc3c(c2)OCCO3)cc1OC,inactive
16,O=C(O)Cc1ccc(NS(=O)(=O)c2ccc3c(c2)OCCO3)cc1,inactive
17,O=C(NCc1ccccc1)C(c1ccncc1)n1c(=O)c(-c2ccccc2)nc2ccccc21 (stereo unspecified),inactive
18,O=C(COc1ccccc1)Nc1ccccc1C(=O)NC1CC1,inactive
19,CN1CCC(N(C)S(=O)(=O)c2ccc(NC(=O)COc3cccc(Cl)c3)cc2)CC1,inactive
20,N#CC1=C(N)Oc2n[nH]c(-c3ccc(F)cc3)c2C1c1cccnc1 (stereo unspecified),inactive
21,COc1ccc(CCNS(=O)(=O)c2cn(C)cn2)cc1OC,inactive
22,NC1=NC[C@H](Cc2ccccc2)N1CCCCC1CCCCC1,inactive

row,Compound,outcome
1,CN=C1c2ccccc2CN1c1cccc(C(=O)OC)c1,inactive
2,CSc1ccc(/C=N/N(C)S(=O)(=O)c2ccc(C)cc2)cc1,inactive
3,Cc1ccc(S(=O)(=O)/N=C2\CN(C)C(=O)N2C)cc1,inactive
4,Cc1cc(Br)ccc1NC(=O)CN(C)C(=O)C1CSC2(C)CCC(=O)N12 (stereo unspecified),inactive
5,Cc1ccc(NC2c3ncccc3C(=O)N2C2CCCCC2)cc1 (stereo unspecified),inactive
6,CCSc1nnc(-c2cccnc2)n1-c1ccc(C)c(Cl)c1,inactive
7,Cc1ccc(-c2cc(C(=O)Nc3nn[nH]n3)c3ccccc3n2)c(C)c1,inactive
8,COc1ccc(CCNC(=O)CCc2nc3ccccc3[nH]2)cc1OC,inactive
9,Cc1ccc(-c2nnc3sc(-c4ccncc4)nn23)cc1,inactive
10,O=c1c2[nH]cnc2n(-c2ccc(F)cc2)c(=O)n1Cc1ccccc1,inactive
11,COc1ccc(S(=O)(=O)NC2CCCCC2)cc1C,inactive
12,O=C(Nc1ccccc1C(=O)N/N=C/c1ccccc1)c1ccco1,inactive
13,Cc1cc(C(=O)NC(C)CCC(C)C)c2ccccc2n1 (stereo unspecified),inactive
14,CONc1nc(NC(C)(C)C)nc(OCC#N)n1,inactive
15,COc1ccc(CCN(C)C(=O)c2oc3ccccc3c2C)cc1OC,inactive
16,COc1ccc2oc(C(=O)Nc3nnc(C)s3)c(C)c2c1,inactive
17,Cc1ccc(S(=O)(=O)N(CC(=O)Nc2ccc(C)cc2C)C(=O)N2CCN(C)CC2)cc1,inactive
18,CCC(c1nnnn1-c1ccc2c(c1)OCCO2)N1CCc2ccccc2C1 (stereo unspecified),inactive
19,CCOc1cc(CNc2cccc3[nH]c(C)nc23)ccc1OC,inactive
20,CCOC(=O)c1cnc2ccc(OCC)cc2c1N1CCN(c2ccccc2)CC1,inactive
21,O=C(Nc1cccnc1)c1cnn2c(C(F)F)cc(C3CC3)nc12,inactive
22,C[C@@H]1CN([C@@H](C)CO)C(=O)CCCn2nncc2CO[C@H]1CN(C)Cc1ccccc1,inactive

row,Compound,outcome
1,C[C@H]1CN([C@@H](C)CO)C(=O)c2ccccc2-c2ccccc2CO[C@@H]1CN(C)Cc1cccc(C(F)(F)F)c1,inactive
2,C[C@@H]1CN([C@H](C)CO)C(=O)c2cc(C#CCN(C)C)cnc2O[C@H]1CN(C)S(=O)(=O)c1cn(C)cn1,inactive
3,C[C@@H]1CN([C@H](C)CO)C(=O)Cc2cc(NC(=O)CCCN(C)C)ccc2O[C@H]1CN(C)Cc1ccc(-c2ccccc2)cc1,inactive
4,C[C@H]1CN([C@@H](C)CO)C(=O)c2ccccc2-c2ccccc2CO[C@@H]1CN(C)Cc1ccc(Cl)c(Cl)c1,inactive
5,C[C@@H]1CN([C@H](C)CO)S(=O)(=O)c2ccc(-c3ccc(C#N)cc3)cc2O[C@H]1CN(C)C,inactive
6,C[C@@H]1CN([C@@H](C)CO)C(=O)c2cccc(NC(=O)Nc3ccc(C(F)(F)F)cc3)c2O[C@H]1CN(C)Cc1ccc(Cl)c(Cl)c1,inactive
7,Cc1cccc(C)c1-n1nnnc1C1(C)CCC(=O)N1Cc1cccs1 (stereo unspecified),inactive
8,Cc1ccc(-n2ncc3c2CC(C)(C)CC3NC(=O)CCCN2CCCC2=O)cc1 (stereo unspecified),inactive
9,CCN(CC)CCn1c(=N)n(CC(O)COc2ccccc2)c2ccccc21 (stereo unspecified),inactive
10,COCCNc1nc(Oc2cncc(Cl)c2)c2sccc2n1,inactive
11,Cc1ccc(C)c(S(=O)(=O)Nc2ccc(C(=O)N3CCC3)cc2)c1,inactive
12,N#Cc1cccnc1Nc1cccc(Cl)c1,inactive
13,Cc1nc2ccccc2c(=O)n1/N=C/c1ccc(N(C)C)cc1,inactive
14,C[C@@H]1CN([C@H](C)CO)C(=O)c2cc(C#CCc3ccccc3)cnc2O[C@H]1CN(C)C(=O)C1CCC1,inactive
15,Cc1noc(C)c1NC(=O)N(C)C[C@H]1Oc2c(NC(=O)C3CCCCC3)cccc2C(=O)N([C@H](C)CO)C[C@@H]1C,inactive
16,CN(C(=O)COC(=O)c1cccs1)c1ccccc1,inactive
17,CCOC(=O)c1sc(NC(C)=O)nc1-c1ccccc1,inactive
18,O=C(O)C(Cc1ccc(O)cc1)N1C(=O)c2ccccc2C1=O (stereo unspecified),inactive
